Data on 14 compounds can be found in PubChem BioAssay (NCATS).

Measured potencies and affinities stand elsewhere. Calls of active or inactive are those of the source. How the calls were made is not given here.
Further: 0% is about no effect.

For the test the following is noted: Ebola virus entry assay, green fluorescence channel.
As for `CN(C)CCOc1ccccc1Cc1ccccc1`, the efficacy is 74.8% (inactive). Then `NCc1ccccc1Sc1ccccc1CO`, with 118% (inactive); and `CCCOC(C(=O)OC1CCN(C)CC1)(c1ccccc1)c1ccccc1`, with 30.9% (inactive). Then `COc1cc2c(cc1OC)-c1cc(=Nc3c(C)cc(C)cc3C)n(C)c(=O)n1CC2`, with 20.5% (inactive); and `CCN(CC)CCOC(=O)C(c1ccccc1)c1ccccc1`, with 39% (inactive). Turning to `N[C@H](C(=O)O)[C@@H](O)c1ccc(O)c(O)c1`, the efficacy was 53.3% (inactive). Then `CCCCOc1cc(C(=O)OCCN(CC)CC)ccc1N`, with 52.2% (inactive); and `CCOC(=O)COc1ccc2c(C)c(CCN(CC)CC)c(=O)oc2c1Cl`, with 158% (inactive).

In the case of `CCN(CC)CCOC(=O)C(Cc1cccc2ccccc12)CC1CCCO1` (centres undefined), the efficacy is 78.5% (inactive).

`CO[C@@H]1[C@@H](O[C@@H]2O[C@H](C)[C@@H](O[C@H]3C[C@@](C)(O)[C@@H](O)[C@H](C)O3)[C@H](N(C)C)[C@H]2O)[C@@H](CC=O)C[C@@H](C)[C@@H](O[C@@H]2CC[C@H](N(C)C)[C@@H](C)O2)/C=C/C=C/C[C@@H](C)OC(=O)C[C@H]1OC(C)=O`: the efficacy is 64.5% (inactive). The figure for `CN(C)CCOC(c1ccccc1)c1ccc(Br)cc1` (centres undefined) is 63.8% (inactive); for `CC(C)(C)c1ccc(C(O)CCCN2CCC(C(O)(c3ccccc3)c3ccccc3)CC2)cc1` (centres undefined) it is 59% (inactive). The figure for `CCN(CC)CCOc1ccccc1C(=O)CCc1ccccc1` is 42.3% (inactive); for `COC(=O)Nc1nc2ccc(S(=O)c3ccccc3)cc2[nH]1` (centres undefined) it is 35.9% (inactive).
